These results are taken from PubChem BioAssay (NCI).

The panel holds about 83,000 compounds, 20% with a hit somewhere; the sample as a whole holds those more often.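 Treatment: one concentration, 48 hours, 96-well format. Scoring: percent growth, with anything below 10 considered active.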 Values without a mark were called inactive. Calls of active or inactive are those of the source.

Some test systems named below: SK-MEL-2 melanoma; EKVX NSCLC; SN12C renal; UO-31 renal; TK-10 renal; ACHN renal; A498 renal; CCRF-CEM leukemia; MOLT-4 leukemia.
Holding throughout (assay): NCI-60 one-dose screen, 48 h (100 = growth as untreated, 0 = no growth, -100 = all killed)
Common to all, as to conditions: 10 µM unless noted

As to `NC(N)=N/N=C/c1ccc(-c2ccc(-c3ccc(Cl)cn3)s2)cc1`, the growth in the assay on SK-MEL-2 melanoma is 109%; with EKVX NSCLC, 98.9%; with SN12C renal it was 89.8%; with UO-31 renal, 78%; in the assay with TK-10 renal, 112%; in the assay on ACHN renal it was 92.2%. Further, the growth in the assay on A498 renal was 88.8%; in the assay with CCRF-CEM leukemia it was 29.7%; in the assay with MOLT-4 leukemia it was 73.7%.

With `Cc1cc(N2CCCCC2)nc(N(CCNc2ccnc3cc(Cl)ccc23)Cc2ccco2)n1`, the growth with SK-MEL-2 melanoma is 76.4%; with EKVX NSCLC, 64.8%; with SN12C renal, 24%; in the assay with UO-31 renal, 40.6%; in the assay on TK-10 renal, 68.5%; in the assay with ACHN renal, 27.8%. Further, the figures for the growth in the assay with A498 renal, in the assay with CCRF-CEM leukemia and with MOLT-4 leukemia were 61.3%, 10.2% and 0.376% (active), respectively.

Take `Cc1cc2nc3c4cc(O)ccc4n(CCN(C)C)c3nc2cc1C`: the growth with SK-MEL-2 melanoma was -42.9% (active); in the assay with EKVX NSCLC it was 2.33% (active); with SN12C renal, 3.51% (active); in the assay with UO-31 renal, -37.5% (active); in the assay with TK-10 renal it was 5.14% (active); in the assay with ACHN renal it was -33.7% (active). For the same compound, the growth is 9.28% (active) with A498 renal, 9.31% (active) in the assay with CCRF-CEM leukemia and 1.9% (active) in the assay on MOLT-4 leukemia.

Consider `CCNCCCn1c2c(c3ccc([N+](=O)[O-])cc3c1=O)C(=O)c1cc(OC)cnc1-2`, for which the growth is -27.8% (active) in the assay on SK-MEL-2 melanoma; 8.7% (active) with EKVX NSCLC; 1.09% (active) in the assay on SN12C renal; -85.1% (active) in the assay on UO-31 renal; -27.6% (active) in the assay on TK-10 renal; -61.1% (active) in the assay with ACHN renal. Also, the growth was -89.2% (active) in the assay with A498 renal, 3.93% (active) with CCRF-CEM leukemia and -4.26% (active) in the assay on MOLT-4 leukemia.

On to `O=C1Nc2ccccc2/C1=C/c1cn(CCCn2c3ccccc3c(=O)c3ccccc32)c2ccccc12`, for which the growth in the assay with SK-MEL-2 melanoma was 84.4%; in the assay on EKVX NSCLC it was 60.3%; in the assay on SN12C renal it was 92%; with UO-31 renal, 44.6%; with TK-10 renal it was 140%; in the assay with ACHN renal, 89%. For the same compound, the growth in the assay on A498 renal was 112%; with CCRF-CEM leukemia it was 98.4%; with MOLT-4 leukemia, 77.7%.

For the compound `Cc1cc(Cl)nc(N(CCNc2ccnc3cc(Cl)ccc23)Cc2ccco2)n1`, the growth with SK-MEL-2 melanoma was 55.8%; with EKVX NSCLC it was 63.6%; in the assay on SN12C renal, 33.5%; in the assay on UO-31 renal it was -33.5% (active); in the assay with TK-10 renal, 64%; in the assay with ACHN renal, 17.7%. For the same compound, the growth in the assay on A498 renal was 70.2%; with CCRF-CEM leukemia, 8.24% (active); in the assay on MOLT-4 leukemia, 6.36% (active).

For `O=C1CCCC=CC[C@H]2C=C(Cl)C(=O)C2=CC[C@H](CCCCC(F)(F)F)OC(=O)CCCC=CC[C@H]2C=C(Cl)C(=O)C2=CC[C@H](CCCCC(F)(F)F)OC(=O)CCCC=CC[C@H]2C=C(Cl)C(=O)C2=CC[C@H](CCCCC(F)(F)F)O1`, the growth is 90.1% [6.25 µM] in the assay with SK-MEL-2 melanoma; 98.4% [6.25 µM] in the assay on EKVX NSCLC; 56.3% [6.25 µM] in the assay with SN12C renal; 78.9% [6.25 µM] in the assay on UO-31 renal; 148% [6.25 µM] in the assay on TK-10 renal; 71.2% [6.25 µM] in the assay with ACHN renal. The growth is 101% [6.25 µM] in the assay on A498 renal, 8.35% [6.25 µM] (active) in the assay with CCRF-CEM leukemia and 15.2% [6.25 µM] in the assay on MOLT-4 leukemia.

Regarding `CC(CNc1nc(Nc2ccc(Cl)c(Cl)c2)nc(C(Cl)(Cl)Cl)n1)N(C)C` (stereo unspecified), the growth in the assay with SK-MEL-2 melanoma is -92.1% (active); with EKVX NSCLC, 18.5%; in the assay on SN12C renal, 16.2%; in the assay on UO-31 renal it was -3.58% (active); with TK-10 renal, -61.7% (active); in the assay with ACHN renal, 6.79% (active). The growth was 22.8% with A498 renal, -3.41% (active) with CCRF-CEM leukemia and -49.4% (active) with MOLT-4 leukemia.

As for `NCCn1cc(-c2nc(-c3c[nH]c4ncccc34)cs2)c2ccccc21`, the growth with SK-MEL-2 melanoma is 103%; with EKVX NSCLC, 53.6%; with SN12C renal, 78.7%; in the assay with UO-31 renal, 51.3%; with TK-10 renal, 148%; with ACHN renal, 82.9%. Besides, the growth in the assay on A498 renal was 88.2%; in the assay on CCRF-CEM leukemia, 88.5%; in the assay on MOLT-4 leukemia, 96.4%.

With `COc1cc(/C=N/Nc2ncnc3c2c(C)nn3-c2ccc(F)cc2)ccc1O`, the growth in the assay with SK-MEL-2 melanoma is 89.9%; in the assay on EKVX NSCLC, 87.6%; in the assay on SN12C renal it was 85.1%; with UO-31 renal, 64.4%; in the assay on TK-10 renal, 88.7%; in the assay on ACHN renal, 92.7%. Further, the growth in the assay on A498 renal was 103%; with CCRF-CEM leukemia, 62%; in the assay with MOLT-4 leukemia it was 61.7%.

Regarding `Cc1cc(N(CCNc2ccnc3cc(Cl)ccc23)Cc2ccco2)nc(Cl)n1`, the growth in the assay with SK-MEL-2 melanoma was -7.16% (active); with EKVX NSCLC, 32.2%; with SN12C renal, -79.2% (active); in the assay on UO-31 renal, -97% (active); with TK-10 renal it was -74.4% (active); in the assay on ACHN renal, -98.8% (active). For the same compound, the growth with A498 renal is 20.8%; with CCRF-CEM leukemia it was 0.284% (active); in the assay with MOLT-4 leukemia, -26.2% (active).

Regarding `CC(=O)NC1=C(C#N)C(c2ccccc2Cl)c2c(ccc3ccccc23)O1` (stereo unspecified), the growth was 59.2% in the assay with SK-MEL-2 melanoma; 63.5% with EKVX NSCLC; 70.8% with SN12C renal; 49.8% in the assay on UO-31 renal; 141% in the assay on TK-10 renal; 65% in the assay with ACHN renal. Moreover, the growth with A498 renal was 56.2%; in the assay with CCRF-CEM leukemia, 60.8%; in the assay on MOLT-4 leukemia it was 50.2%.

`Cc1cc(Cl)nc(N(CCCNc2ccnc3cc(Cl)ccc23)Cc2ccco2)n1`: the growth is 39.4% in the assay with SK-MEL-2 melanoma; 24.1% in the assay on EKVX NSCLC; 26.6% in the assay with SN12C renal; 10.9% in the assay with UO-31 renal; 41.7% in the assay on TK-10 renal; 28.4% in the assay with ACHN renal. The growth with A498 renal is 38.1%; in the assay with CCRF-CEM leukemia it was 20.6%; with MOLT-4 leukemia it was -1.04% (active).

Consider `O=C(/C=C/c1ccc2ccccc2c1)Nc1ncc(Cc2ccccc2)s1`, for which the growth is 98.1% in the assay with SK-MEL-2 melanoma; 71.4% in the assay with EKVX NSCLC; 43.9% in the assay on SN12C renal; 43.5% in the assay on UO-31 renal; 22.6% with TK-10 renal; 6.83% (active) with ACHN renal. The growth with A498 renal is 86.2%; in the assay on CCRF-CEM leukemia it was 49.2%; in the assay with MOLT-4 leukemia it was 65.8%.
